PP1 inh – counter-screen for PP5 inhibitors: inhibitors of human PP1-alpha | 320,000 compounds, 0.9% hits | P62136 | purified PP1alpha, OMFP fluorescence | inhibition, % at 6.7 µM;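 active = inhibition above the mean inhibition of all tested compounds plus 3 SD, computed separately for each screening campaign, cut at about 15% in these data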
PP5 primary – blocks human protein phosphatase 5 activity | 320,000 compounds, 0.18% hits | AID 1987 | purified PP5c, OMFP substrate fluorescence | inhibition, % at 6.7 µM;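 active = inhibition above the campaign's mean inhibition across all tested compounds plus 3 SD, cut at about 9.5% in these data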;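 note: 0% = DMSO only and 100% = 100 µM cantharidin control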
Target sequence (P53041 whole entry, looked up): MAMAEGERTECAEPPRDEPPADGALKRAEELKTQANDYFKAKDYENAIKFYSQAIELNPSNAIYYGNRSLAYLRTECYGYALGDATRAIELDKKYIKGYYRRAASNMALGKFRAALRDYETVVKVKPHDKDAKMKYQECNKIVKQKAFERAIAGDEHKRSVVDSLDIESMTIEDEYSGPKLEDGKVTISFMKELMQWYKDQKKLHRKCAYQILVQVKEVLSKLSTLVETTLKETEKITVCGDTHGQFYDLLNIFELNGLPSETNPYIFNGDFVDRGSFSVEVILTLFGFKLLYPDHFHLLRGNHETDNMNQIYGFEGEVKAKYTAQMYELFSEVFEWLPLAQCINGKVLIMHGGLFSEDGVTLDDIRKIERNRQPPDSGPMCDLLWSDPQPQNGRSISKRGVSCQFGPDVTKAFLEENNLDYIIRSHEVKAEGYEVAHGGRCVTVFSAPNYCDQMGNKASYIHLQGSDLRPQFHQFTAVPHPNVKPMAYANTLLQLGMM
HIF activator – HIF pathway transcriptional activation. U2OS HRE-luciferase reporter, luminescence; normalized: DMSO 0%, desferrioxamine 100%. AID 1910. 300,000 compounds, 0.32% hits. activation, % at 7.5 µM (by protocol);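 active = mean activation of at least 10% of the iron chelator positive control signal, with at least half of replicates also reaching 10%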
DYRK1A inh – blocks rat Dyrk1A kinase activity | Q63470 | ADP-Glo luminescence, NFATc1 peptide | inhibition, % at 12.5 µM | 310,000 compounds, 0.43% hits | AID 504441; in the data active = inhibition above about 50%;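 note: plate controls were vehicle with enzyme for no effect and no enzyme for full effect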
STK33 inh – human STK33 kinase inhibition. purified STK33, MBP phosphorylation, ADP-Glo luminescence. inhibition, % at 10 µM. Q9BYT3. 320,000 compounds, 0.073% hits;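 active = inhibition at or above 25%, using the most active replicate where run in duplicate; inactive = inhibition below 25%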
PP1 inh confirm – human PP1 phosphatase inhibition, confirmation; shares compounds with PP1 inh; purified PP1alpha, OMFP substrate fluorescence; inhibition, % at 6.7 µM; 1,900 compounds, 52% hits; AID 2358;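 active = mean PP1 inhibition above a set limit taken from the earlier primary screen, cut at about 15% in these data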
PP5 inh counter – inhibits human PP5 phosphatase in PP1 counter-screen; shares compounds with PP1 inh; purified PP5c, OMFP fluorescence; inhibition, % at 6.7 µM; 1,900 compounds, 4% hits;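 active = mean PP5 inhibition over triplicate wells above about 9.5% taken from the earlier PP1 screen, limit read from the data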
* marks the source's active call; other numbers are inactive results; . = not tested or not shown. This is a sample that favours compounds with a hit; in the whole collection about 1.5% have one here.

SMILES	PP1 inh	PP5 primary	HIF activator	DYRK1A inh	STK33 inh	PP1 inh confirm	PP5 inh counter
Cc1cc(Cl)ccc1Oc1ccccc1C(=O)CC#N	20*	1	0	-50	0	0	-8
Cc1ccc(C(=O)Oc2ccc(C(=O)COC(=O)C3CC(=O)N(Cc4ccco4)C3)cc2)cc1 (stereo not drawn)	20*	-5	0	-13	1	15	-3
Cc1ccc(Nc2nc(N)nc(CSc3nncn3C)n2)cc1	-2	1	1	-3	-1	.	.
CCOC(=O)C1CCCN1C(=O)C1(NC(C)=O)CCCC1 (stereo not drawn)	.	.	.	5	.	.	.
COc1ccc2c(c1)CCC/C2=N\Nc1nc(C(=O)NN)cs1	22*	2	1	.	0	9	-4
FC(F)(F)c1cccc(NC(=S)Nc2cccc(NC(=S)Nc3cccc(C(F)(F)F)c3)n2)c1	0	6	1	.	-1	.	.
CCOc1ccc(NC(=O)CN(c2ccc([N+](=O)[O-])cc2)S(=O)(=O)c2ccccc2)cc1	4	4	0	-6	-1	.	.
NC1=NC[C@H](CC2CCCCC2)N1CCc1cc(C(F)(F)F)cc(C(F)(F)F)c1	18*	3	-1	15	4	-2	3
COc1ccc(C2C3C=CCC(c4cccc(-c5ccc(C)cc5)c4)C3C(=O)N2Cc2ccccc2)cc1Cl (stereo not drawn)	18*	-1	0	4	0	0	-6
CC1(OC(=O)c2cccs2)C(=O)C=C2C=C(c3ccc(C#N)cc3)OC=C2C1=O (stereo not drawn)	21*	3	-1	.	-1	10	-1
COc1ccc(Cc2nnc(NC(=O)Nc3cccc(OC)c3)s2)cc1	18*	-1	1	2	-1	15*	-3
Cc1ccc(NC(=O)/C(=C\c2ccc([N+](=O)[O-])cc2)NC(=O)c2ccccc2)cc1	0	-1	-23	-6	0	.	.
Cc1ccc(S(=O)(=O)N2CCN(C(=O)CN3CCOCC3)C2c2ccccc2)cc1 (stereo not drawn)	4	0	0	5	-1	.	.
Cc1ccc(NC(=O)/C(C#N)=C/c2cn(CC(=O)NCc3ccco3)c3ccccc23)cc1C	32*	1	-3	1	-1	31*	-1
Cc1ccc(C(=O)Nc2nc(-c3ccccn3)cs2)o1	23*	0	8	.	-1	13	-2
O=C(NCC1CCCCC1)c1cccc(-c2ccc(O)cc2)c1	18*	-2	0	8	-1	-2	0
CC(=O)C1=C(O)C(=O)N(c2cc(C(C)(C)C)on2)C1c1ccc(Br)cc1 (stereo not drawn)	20*	1	0	2	-1	22*	-1
Cc1ccc(NC2CCCN(C(=O)c3cn(C)c4ccccc34)C2)cc1C (stereo not drawn)	-1	3	-1	-3	0	.	.
CC(=O)OCC(=O)N1N=C(c2ccc3ccccc3c2)CC1c1ccccc1 (stereo not drawn)	4	3	1	-4	0	.	.
COc1cc(NC(=S)N2CCc3ccccc3C2)cc(OC)c1	-3	5	0	-2	0	.	.
N#Cc1ccc(C(=O)Nc2nnc(-c3cccs3)o2)cc1	4	0	0	10	0	.	.
CCOc1cc(C2Nc3cccc4cccc(c34)N2)ccc1O	24*	4	-1	2	1	2	8
Cc1cc(N2C(=O)C(O)=C(C(=O)c3ccco3)C2c2ccc(Cl)cc2)no1 (stereo not drawn)	20*	1	0	4	1	17*	0
O=C(NCc1ccncc1)C(=O)N/N=C/c1ccc(OCc2ccccc2)cc1	38*	0	2	-2	-1	32*	5
Cc1ncc(CO)c(/C=N/NC(=S)Nc2ccc(F)cc2)c1O	2	-1	0	3	-2	.	.
SMILES	PP1 inh	PP5 primary	HIF activator	DYRK1A inh	STK33 inh	PP1 inh confirm	PP5 inh counter
N=c1n(CCN2CCCCC2)c2ccccc2n1CC(=O)c1ccc(Cl)c(Cl)c1	27*	-1	0	.	0	-18	0
COC(=O)C1=C(CSc2nc3c(cc2C#N)CN(C)CC3)OC(N)=C(C#N)C1c1ccccc1F (stereo not drawn)	18*	3	0	2	0	5	4
O=C(NCc1ccccn1)c1cccc(NS(=O)(=O)c2ccccc2F)c1	-3	2	0	-2	-1	.	.
O=S(=O)(O)c1cccc2c(N=Nc3ccc(O)c4ncccc34)cccc12	47*	1	-2	0	-1	19*	-2
COc1cc(/C=N/Nc2nc(Nc3ccc(C)cc3)nc(-n3nc(C)cc3C)n2)cc(OC)c1OC	22*	4	-1	0	0	21*	0
COc1ccccc1/C=C/C(=O)OCC(=O)Nc1nnc(-c2ccccc2)o1	.	.	.	-1	.	.	.
COc1ccc(Cc2nnc(NC(=O)Nc3ccc(F)cc3)s2)cc1	22*	0	0	-4	-7	11	-5
CC(Sc1ncnc2ccccc12)C(=O)Nc1ccc2c(c1)OCCO2 (stereo not drawn)	-2	4	0	-1	-1	.	.
Cc1ccc(NC(=O)COC(=O)c2ccc(=O)n(Cc3ccccc3)n2)cc1F	1	1	1	-12	0	.	.
Cc1occc1C(=O)NNC(=O)C1CCCCC1	0	0	-1	-5	-1	.	.
C/C(=N\NC(=S)NC(C)C)c1ccccc1	-3	-2	0	4	0	.	.
Cc1[nH]c(C)c(S(=O)(=O)N(Cc2ccccc2)C(C)C)c1C(=O)N1CCCC1	-2	2	0	8	4	.	.
O=C(Nc1nc2ccc(Cl)cc2s1)c1ccco1	2	-2	4	33	0	.	.
COc1ccc(S(=O)(=O)N2CCCCC2)cc1NC(=O)Cc1ccc(Br)cc1	.	.	.	0	.	.	.
Oc1c(C(Nc2ccccn2)c2ccccn2)ccc2cccnc12 (stereo not drawn)	72*	6	14*	4	-2	76*	0
Cc1ccccc1C(=O)NNC(=O)c1cc(S(=O)(=O)N2CCOCC2)ccc1C	-1	0	.	-2	0	.	.
COc1ccc(OCc2cc(C(=O)N3CCCC(O)C3)no2)c2ccccc12 (stereo not drawn)	-1	3	3	4	0	.	.
CCCCn1c(N)c(N(CCC(C)C)C(=O)CCN2C(=O)C3CC=CCC3C2=O)c(=O)[nH]c1=O (stereo not drawn)	-1	0	1	9	-1	.	.

Compound activity: PubChem BioAssay, several laboratories
